Tg IFNy HTS: inhibitors of Toxoplasma gondii growth with IFN-gamma. activity change, negative = inhibition, % (test concentration not listed). 3.8% of 69,000 active. Toxoplasma gondii growth in IFN-gamma-treated host cells; active compounds read low; in the data active = activity change below about -70%, passing the limit was not always enough;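 also: host cells are HeLa cells infected with Toxoplasma gondii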
Active calls of the source: *; i = inactive; ! = a repeat was not active. The sample as a whole holds a higher share of hits than the screen did.

SMILES	Tg IFNy HTS
CC(C)c1ccc(S(=O)(=O)N2CCCn3nnc(Cn4cccn4)c3C2)cc1	83
C=Cc1ccc(C(=O)N2CC[C@H](O)[C@@H](O)C2)cc1	-40
O=C(Nc1cnc2n1CCCC2)c1cnnn1-c1ccccc1	7
COc1ccc2c(c1)C=C(CN1CCC(c3cc(CCOc4cccc(F)c4)[nH]n3)C1)CO2 (stereo not drawn)	19
Cc1nn(C(=O)C23CC4CC(CC(C4)C2)C3)c(C)c1Sc1ccccc1	5
COc1cccc(OC)c1C(=O)NCCc1csc(-c2ccc(Cl)cc2)n1	35
COc1ccccc1NC(=O)Nc1ccc(-c2nc(-c3ccc(C)cc3)co2)cc1	-77*
CC1c2ncc(COCc3ccccn3)n2CCN1C(=O)CN(C)C (stereo not drawn)	5
COC(=O)c1ccccc1S(=O)(=O)N1CC=C[C@H]1C(=O)NCc1ccc(OC)cc1	21
O=C(Sc1ccc(Cl)cc1)c1cccnc1Oc1ccccc1	-102*
CCCCC1CCC(C(=O)Nc2cc(C)nn2-c2ncnc3c2cnn3-c2ccc(C)cc2C)CC1 (stereo not drawn)	21
O=C1NC(=O)C(CCCc2ccccc2)(C2CCNCC2)N1 (stereo not drawn)	-3
COc1ccc2c(c1)CCCN2C(=O)Cn1nc(C)cc1C	-2
COC(=O)c1sccc1S(=O)(=O)N1CCN(c2ncnc3c(C)csc23)CC1	-85*
O=S(=O)(Oc1ccc(Cl)cc1)c1csc(C(F)(F)F)c1-c1ccccc1	-26
O=C(c1cscn1)N1CC2CN(Cc3cccc(Cl)c3)C2C1 (stereo not drawn)	3
COc1ccc2[nH]c(C(=O)NCC3CC(C(C)C)=NO3)c(C)c2c1 (stereo not drawn)	12
CCO[C@H]1CC[C@@H]2[C@@H]1OCCN2C(=O)c1oc2ccccc2c1C	-11
CCOc1ccc(-c2nc3c(s2)CN(S(=O)(=O)c2ccccc2Cl)CC3)cc1	-89*
Cc1cc(-c2cc(O)ccc2Cl)cc2nnc(Nc3ccc(OCCN4CCCC4)cc3)nc12	-91*
COc1ccc(Nc2nc(NC(=O)Nc3ccc(Cl)cc3)n[nH]2)cc1	-53
N#Cc1ccc(-c2ccc3c(c2)[C@H]2[C@H](CCN2C(=O)C2CCCCC2)[C@@H](CO)N3)cc1	-63
Cc1csc(CN2C[C@H]3COC[C@@]3(C(=O)NCc3ccco3)C2)n1	-38
Nc1ncnc2c1c(-c1cccc(OCc3ccccc3)c1)cn2C1CC(CN2CCCC2)C1 (stereo not drawn)	-74*
CC(C)c1cc(C(=O)Nc2ccc(Cn3cncn3)cc2)cs1	107
SMILES	Tg IFNy HTS
CCn1c(CC2CCNCC2)nn(Cc2cccc(C)n2)c1=O	-54
COc1ccc(N2CCCC2)cc1C(=O)O	-41
CN(C)C(=O)Nc1cccc(-c2ccc(N(C)C)cc2)c1	32
CCc1ccccc1NC(=O)C(=O)NCCc1sc(-c2ccccc2)nc1C	-36
Cc1cc(C(=O)NCCN2CCOCC2)nn1-c1c(Cl)cc(Cl)cc1Cl	4
O=C(Cn1ncc2c(N3CCCCC3)ncnc21)Nc1ccccc1Br	14
C=CCOCC1CCC2C1OCCN2C(=O)c1ccc2ncccc2c1 (stereo not drawn)	143
N[C@@H]1CN(c2c(F)cc3c(=O)c(C(=O)O)cn([C@@H]4C[C@@H]4F)c3c2Cl)CC12CC2	-12
CC(=O)Oc1ccc2c(c1)CCC1C2=CCC2(C)C(OC(C)=O)CCC12 (stereo not drawn)	-92*
CNCc1ccccc1	9
COCCN1Cc2ncn(C)c2C(COCc2csc(C)n2)C1 (stereo not drawn)	-19
CCc1nc(C)c(C(=O)N2CCCC3(CC2)CNC(=O)O3)o1 (stereo not drawn)	-1
O=C(NCCc1csc(-c2ccc(F)cc2)n1)c1ccc(Br)cc1	-79*
CC(C)NC(=O)N1C[C@H]2CN(CCN(C)C)C(=O)[C@@H]2C1	61
CCNC(=O)/C=C/c1cccc(Br)c1	31
O=C(c1ccncc1F)N1CCC2(CC1)CC(Nc1ncccn1)C2	-5
Cc1ccccc1CN1CC2(CCN(C(=O)Nc3ccccc3)C2)C1	0
CC(=O)N1CCc2c(nc(-c3ccncc3)nc2NC(C)c2ncc[nH]2)C1 (stereo not drawn)	19
C[C@@H]1CN([C@H](C)CO)C(=O)c2c(c3ccccc3n2C)-c2ccccc2CO[C@H]1CN(C)Cc1cccc(C(F)(F)F)c1	-74*
CCc1cnc(N2C[C@H]3C[C@H](C(=O)NC(C)C)[C@@H](C2)O3)nc1	1
Cc1ccc(C(=O)NCCc2sc(-c3cccc(F)c3)nc2C)cc1	-1
Cc1nc(CCNC(=O)[C@H]2CCCN2S(=O)(=O)c2cc(C)c(C)cc2C)cs1	-12
CC(C)(C)c1ccc(-c2nc(-c3ccc(Cl)cc3)no2)cc1	-23
O=C(CN1CCCCC1c1ccccn1)NCc1ccccc1F (stereo not drawn)	2
Cc1ccc(CNC(=O)c2nc(Nc3ccc(F)cc3)c3ccccc3n2)cc1	-32
SMILES	Tg IFNy HTS
c1ccc(Oc2ccc(-n3nnnc3N3CCC4(CCCO4)CC3)cc2)cc1	-20
Cc1noc(-c2ccccc2OCC(=O)O)n1	62
COc1ccccc1C(=O)Nc1ccc(-c2nc(Cn3nc(C)cc3C)c(C)o2)cc1	-85*
CC(C)n1cnc2c1C(C(=O)NCC(C)(C)CO)N(Cc1cccnc1)CC2 (stereo not drawn)	-34
O=C(C1CCN(c2cncnc2N2CCCCC2)CC1)N1CCC(N2CCCCC2)CC1	-30
CCCCCCCC(=O)Nc1nnc(Sc2ccnc3cc(Cl)ccc23)s1	-94*
CNC(=O)c1cc2c(nc1N(C)C)CCN(CCc1ccccc1)CC2	-10
Cc1cnc(-c2cc(NCc3ccccn3)nc3[nH]ccc23)nc1N(C)C	17
CCCc1cc(C(=O)N2CCCC(CNC(=O)c3ccccc3Cl)C2)n(C)n1 (stereo not drawn)	-39
CC(C)CN(C/C=C/c1ccccc1)C(=O)CC1CCOCC1	-3
Cc1ccc(NC(=O)Cn2ncc3c(N4CCN(c5ccccn5)CC4)ncnc32)cc1Cl	-74*
C[C@@H]1CN([C@@H](C)CO)S(=O)(=O)c2ccc(C#CCC3CCCC3)cc2O[C@H]1CN(C)C(=O)c1cnccn1	-62
COc1ccc(C(=O)N2CCc3c([nH]c4ccccc34)C2c2ccc(F)cc2)cc1OC (stereo not drawn)	-32
CCCc1cc(NCC2(O)CCCNCC2)nc(C)n1 (stereo not drawn)	5
CCc1nc(C)c(C(=O)N(C)Cc2csc(C(C)C)n2)o1	-92*
CCn1c(C2CCCN(Cc3ccc(-c4ccn[nH]4)s3)C2)nn(C)c1=O (stereo not drawn)	1
COc1ccc(/C=C2\CC/C(=C\c3ccc(OC)c(OC)c3)C2=O)cc1OC	7
CC(C)NC(=O)CC1CC2(CCN(Cc3cnn(C)c3)CC2)Oc2ccccc21 (stereo not drawn)	39
Cc1nc(-c2ccc(F)cc2)sc1CCNC(=O)Cc1ccc(F)cc1	-11
Cc1nc(N)nc(C)c1CC(=O)N1CC(c2ccncc2)C1	8
CC1=NN(C2CCS(=O)(=O)C2)C(=O)C1(Sc1ccccc1)Sc1ccccc1 (stereo not drawn)	-93*
CCCCCCCCc1ccc(CCC(N)(CO)CO)cc1	-82*!
O=C(Cc1cccs1)N1CCc2c([nH]c3ccccc23)C1c1ccc(Cl)cc1 (stereo not drawn)	-118*
Cc1ccc2c(c1)cc(C(=O)NCc1nc(Cc3ccccc3)no1)n2C	-53
COc1ccc(CNC(=O)N2CCC(c3nc(C(=O)N4CCOCC4)c(C)o3)CC2)cc1	-32
COc1ccc(N2C(=O)CC(N3CCN(c4nc5ccccc5s4)CC3)C2=O)cc1 (stereo not drawn)	15
CC(=O)NCCc1csc(-c2ccc(F)cc2)n1	39
O=C(CC1CC1)N[C@@H]1CN(Cc2ccoc2)C[C@H]2CCCO[C@H]21	-2
Cc1ccc(NC(=O)N2CCc3nc(-c4ccccc4)sc3C2)cc1C	101

Bioassay records from PubChem.
